{
  "source": "PubChem BioAssay (NCATS)",
  "note": "Inconclusive results are not listed. Unmarked numbers belong to inactive results. Activity calls are given as the source filed them. The call rests on the fitted dose curve; in most records, active means well fitted cell-killing curve with a large enough effect; inconclusive means small, poorly fitted or top-dose-only effect, or effect the other way; inactive means no such curve, though single readings can be large or run the other way. Potency means the concentration at half of the fitted maximal effect.",
  "data": [
    {"assay": "Quantitative High-Throughput drug screen in 47 multiple myeloma cell lines against the NCATS MIPE library collection: KMS28PE_JCRB cell viability assay (AID 1918983); further: nearly all actives have a fitted effect of over 35% in size", "conditions": "KMS28PE multiple myeloma viability, CellTiter-Glo ATP, 48 h; series mostly up to 45.8 µM; viability, % of DMSO control: at the top concentration", "from_the_text": "PI: Beverly A. Mock Ph.D.\nLaboratory of Cancer Biology and Genetics,\nCenter for Cancer Research, National Cancer Institute,\nNational Institute of Health, Bethesda, Maryland\nDrug resistance and disease progression are common in multiple myeloma (MM) patients, underscoring the need for new therapeutic combinations. […] We hypothesized that effective combinations would reduce MYC expression and enhance p16 activity. […] These preclinical data identify potentially useful drug combinations for evaluation in drug-resistant MM and reveal potential mechanisms of combined drug sensitivity.\nDescribed herein is the primary MIPE qHTS used to cherrypick compounds. Validated compounds were then further tested for potential synergistic activiy.\n[1] Peat TJ, Gaikwad SM, Dubois W, Gyabaah-Kessie N, Zhang S, Gorjifard S, Phyo Z, Andres M, Hughitt VK, Simpson RM, Miller MA, Girvin AT, Taylor A, Williams D, D'Antonio N, Zhang Y, Rajagopalan A, Flietner E, Wilson K, Zhang X, Shinn P, Klumpp-Thomas C, McKnight C, Itkin Z, Chen L, Kazandijian D, Zhang J, Michalowski AM, Simmons JK, Keats J, Thomas CJ, Mock BA. Drug combinations identified by high-throughput screening promote cell cycle transition and upregulate Smad pathways in myeloma. Cancer Lett. 2023 Aug 1;568:216284. doi: 10.1016/j.canlet.2023.216284. Epub 2023 Jun 24. PMID: 37356470; PMCID: PMC10408729.\nSEQUENCE No. (e.g., 1, 2, 3, etc.); […] (e.g., Cells, Incubation, Reagent, etc.); VALUE and DESCRIPTION.\n1; Cells; 5 uL; white, solid bottom 1536-well Greiner assay plate.\n2; Compounds; 23 nL; Kalypsis pin tool (Wako USA) equipped with a 1536-well pin head to transfer to the assay plates.\n3; Incubation; 48 hours; 37C incubation.\n4; Reagent;5uL; CellTiter Glo (Promega).\n5; Detector; 425V; Luminescence; Viewlux PerkinElmer.\nNOTES (numbers refer to Sequence numbers above)\n1. The cell-based screening methods employed in this study were like those previously published. Briefly, the corresponding myeloma cell lines were screened in 1,536-well plates with 500 cells, 5-uL per well for inhibition of cell viability (assessed by measuring ATP levels with CellTiterGlo).\n2. NCATS MIPE 4.0 library of approved and investigational drugs were added using the Kalypsis pin tool. Wells treated with DMSO only for 100% viability and media only for 0% viability were used as controls.\n3. The assay plates were covered and incubated for 48 hours in a 37C, 5% CO2 incubator with controlled humidity.\n4. After 48 hours, CellTilter-GloTM luminescent substrate mix (Promega) reagent was added to the assay plate and plates we incubated for 5 min at room temperature.\n5. Signal was measured as median relative luminescence units on a ViewLux (PerkinElmer) multiplate reader.\n[1] Heske CM, Davis MI, Baumgart JT, Wilson K, Gormally MV, Chen L, Zhang X, Ceribelli M, Duveau DY, Guha R, Ferrer M, Arnaldez FI, Ji J, Tran HL, Zhang Y, Mendoza A, Helman LJ, Thomas CJ. Matrix Screen Identifies Synergistic Combination of PARP Inhibitors and Nicotinamide Phosphoribosyltransferase (NAMPT) Inhibitors in Ewing Sarcoma. Clin Cancer Res. 2017 Dec 1;23(23):7301-7311. doi: 10.1158/1078-0432.CCR-17-1121. Epub 2017 Sep 12. PMID: 28899971; PMCID: PMC6636827.", "units": {"viability, % of DMSO control": "%"}, "values": [
      {"smiles": "CNCC(O)c1ccc(O)cc1", "note": "(configuration not stated)", "viability, % of DMSO control": 124},
      {"smiles": "O=c1[nH]c2ccccc2n1CCCN1CCC(n2c(=O)[nH]c3cc(Cl)ccc32)CC1", "viability, % of DMSO control": 103},
      {"smiles": "CN(C)CCN(C)CCc1ccc(Cl)c(Cl)c1", "viability, % of DMSO control": 117},
      {"smiles": "CNC(=O)N1N=C(c2ccc(N)cc2)c2cc3c(cc2CC1C)OCO3", "note": "(configuration not stated)", "Potency": "4.69 µM (active)"},
      {"smiles": "CCCC(C)(COC(N)=O)COC(=O)NC(C)C", "note": "(configuration not stated)", "viability, % of DMSO control": 127},
      {"smiles": "Cn1c(CCCC(=O)O)nc2cc(N(CCCl)CCCl)ccc21", "Potency": "7.43 µM (active)"},
      {"smiles": "COC[C@H]1OC(=O)c2coc3c2[C@@]1(C)C1=C(C3=O)C2CCC(=O)[C@@]2(C)C[C@H]1OC(C)=O", "note": "(some centres not stated)", "Potency": "6.62 µM (active)"},
      {"smiles": "CN(C)CCc1ccc(O)cc1", "viability, % of DMSO control": 110},
      {"smiles": "C[C@@H]1[C@@H](C(=O)C[C@H]2O[C@@H]3O[C@]4(C)CC[C@@H]5[C@H](C)CC[C@@H]([C@H]2C)[C@@]35OO4)O[C@@H]2O[C@]3(C)CC[C@H]4[C@H](C)CC[C@@H]1[C@@]24OO3", "Potency": "0.418 µM (active)"},
      {"smiles": "CNC(=O)c1ccc(N2C(=S)N(c3ccc(C#N)c(C(F)(F)F)c3)C(=O)C23CCC3)cc1F", "viability, % of DMSO control": 153},
      {"smiles": "COC[C@@H](NC(C)=O)C(=O)NCc1ccccc1", "viability, % of DMSO control": 124},
      {"smiles": "C[C@@H]1O[C@@H](O[C@H]2C[C@@H](O)[C@]3(CO)[C@H]4[C@H](O)C[C@]5(C)[C@@H](C6=CC(=O)OC6)CC[C@]5(O)[C@@H]4CC[C@]3(O)C2)[C@H](O)[C@H](O)[C@H]1O", "Potency": "0.0209 µM (active)"},
      {"smiles": "C[C@@H]1[C@@H](CC(C[C@H]2O[C@@H]3O[C@]4(C)CC[C@@H]5[C@H](C)CC[C@@H]([C@H]2C)[C@@]35OO4)C[S+](=O)([O-])c2ccc(COC(=O)N(C)C)cc2)O[C@@H]2O[C@]3(C)CC[C@H]4[C@H](C)CC[C@@H]1[C@@]24OO3", "note": "(some centres not stated)", "Potency": "0.209 µM (active)"},
      {"smiles": "Fc1ccc(C(OCCN2CCN(CCCc3ccccc3)CC2)c2ccc(F)cc2)cc1", "Potency": "23.5 µM (active)"},
      {"smiles": "COc1ccc(C(=O)c2c(C)n(CCN3CCOCC3)c3ccccc23)cc1", "viability, % of DMSO control": 130},
      {"smiles": "N[C@@H](Cc1ccc(N(CCCl)CCCl)cc1)C(=O)O", "Potency": "16.6 µM (active)"},
      {"smiles": "COC1(CS(=O)c2ccccc2)CCN(CCc2c[nH]c3ccc(F)cc23)CC1", "note": "(configuration not stated)", "Potency": "8.33 µM (active)"},
      {"smiles": "Cc1sc2c(c1C)C(c1ccc(Cl)cc1)=N[C@@H](CC(=O)OC(C)(C)C)c1nnc(C)n1-2", "Potency": "0.235 µM (active)"},
      {"smiles": "NCC1(CC(=O)O)CCCCC1", "viability, % of DMSO control": 131},
      {"smiles": "O=C(O)C(=O)c1cn(Cc2ccccc2)c2ccc(-c3ccc(OC(F)(F)F)cc3)cc12", "Potency": "3.32 µM (active)"},
      {"smiles": "Cc1cccc(C)c1NC(=O)CN1CCCC1=O", "viability, % of DMSO control": 110},
      {"smiles": "O=C1CC[C@@]2(O)[C@H]3Cc4ccc(O)c5c4[C@@]2(CCN3CC2CC2)[C@H]1O5", "viability, % of DMSO control": 104}
    ]}
  ]
}
